HTRA1 inhibitor – HTRA1 serine protease inhibitors, primary screen, biochemical, fluorescence polarization, HTS; 340,000 compounds, 0.5% hits; AID 504803, 2011; recombinant HTRA1, FP-rhodamine activity-based probe; inhibition, % at 5.96 µM; in the data active = inhibition above about 36%
pPAFAH inh – pPAFAH enzyme inhibitors, primary screen, biochemical, fluorescence polarization, human; Platelet-activating factor acetylhydrolase (Homo sapiens), Q13093; recombinant pPAFAH, FP-rhodamine probe fluorescence polarization; inhibition, % at 3.39 µM; 330,000 compounds, 1.5% hits;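 active = inhibition above the mean inhibition across the screen plus 3 SD, cut at about 25% in these data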;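 note: inhibitors block binding of the rhodamine activity-based probe so polarization drops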
Target sequence (Q13093 whole entry, looked up): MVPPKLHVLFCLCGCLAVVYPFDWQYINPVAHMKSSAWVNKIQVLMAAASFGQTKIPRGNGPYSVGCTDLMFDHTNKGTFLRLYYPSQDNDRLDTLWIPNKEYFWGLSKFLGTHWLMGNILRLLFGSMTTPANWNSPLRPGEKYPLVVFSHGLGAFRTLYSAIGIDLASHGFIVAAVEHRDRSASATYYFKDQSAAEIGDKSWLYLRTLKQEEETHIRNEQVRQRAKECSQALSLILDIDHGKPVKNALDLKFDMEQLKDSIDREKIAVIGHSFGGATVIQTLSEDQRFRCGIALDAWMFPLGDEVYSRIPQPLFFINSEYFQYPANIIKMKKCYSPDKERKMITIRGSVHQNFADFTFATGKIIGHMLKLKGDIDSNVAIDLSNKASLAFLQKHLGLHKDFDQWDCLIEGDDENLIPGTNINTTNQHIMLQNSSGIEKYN
PAFAH2 inh – PAFAH2 enzyme inhibitors, primary screen, biochemical, fluorescence polarization, human; AID 492956, 2010; inhibition, % at 3.39 µM; 340,000 compounds, 0.99% hits; Platelet-activating factor acetylhydrolase 2, cytoplasmic (Homo sapiens), Q99487; recombinant PAFAH2, FP-rhodamine activity probe;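 active = inhibition above the mean over all tested compounds plus 3 SD, cut at about 30% in these data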;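 note: inhibitors block probe labeling of enzyme so polarization drops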
DAGLB inhibitor – DAGLB lipase inhibitors, primary screen, biochemical, fluorescence, HTS | Diacylglycerol lipase-beta (Homo sapiens), Q8NCG7 | HEK293T DAGLB membrane lysate, EnzChek fluorogenic substrate | inhibition, % at 5.17 µM | 340,000 compounds, 0.059% hits; in the data active = inhibition above about 34%
PAFAH1B2 inh – PAFAH1B2 enzyme inhibitors, primary screen, biochemical, fluorescence polarization, human; Platelet-activating factor acetylhydrolase IB subunit alpha2 (Homo sapiens), P68402; recombinant PAFAH1B2, FP-rhodamine activity probe; inhibition, % at 3.39 µM; 340,000 compounds, 1.2% hits;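 active = inhibition above the mean of all tested compounds plus 3 SD, cut at about 24% in these data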
PAFAH1B3 FP inh – PAFAH1B3 enzyme inhibitors, primary screen, biochemical, fluorescence polarization, human; Platelet-activating factor acetylhydrolase IB subunit alpha1 (Homo sapiens), Q15102; recombinant PAFAH1B3, FP-rhodamine probe; inhibition, % at 3.39 µM; 340,000 compounds, 0.28% hits;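 active = inhibition above the screen-wide average of all tested compounds plus 3 SD, cut at about 25% in these data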
Target sequence (Q15102 whole entry, looked up): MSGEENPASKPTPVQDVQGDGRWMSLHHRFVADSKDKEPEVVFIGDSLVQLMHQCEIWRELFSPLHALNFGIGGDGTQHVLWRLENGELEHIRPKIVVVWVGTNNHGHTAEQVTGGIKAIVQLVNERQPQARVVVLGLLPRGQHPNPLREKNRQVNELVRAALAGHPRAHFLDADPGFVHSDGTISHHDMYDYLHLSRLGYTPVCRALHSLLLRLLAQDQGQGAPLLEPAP
Of the large screens only hits and unclear results are named; the others gave an inactive call. In the library only some 2.8% were active in any assay of this set; here they are far more common.

COc1ccc(OC)c(CN2CCN(C(=O)c3cccc(S(=O)(=O)Nc4ccc(C)cc4)c3)CC2)c1	pPAFAH inh 25
CCCCN(C(=O)NCCCCCCNC(=O)N(CCCC)C1CCS(=O)(=O)C1)C1CCS(=O)(=O)C1 (stereo not drawn)	none
Cc1csc(NC(=O)c2ccco2)c1C(=O)c1ccccc1	pPAFAH inh 26
Cc1c(N=C2NC(=O)/C(=C/c3ccc(O)cc3)S2)c(=O)n(-c2ccccc2)n1C	none
CC(OC(=O)C1CCCC1)C(=O)Nc1ncc(Cl)cc1Cl (stereo not drawn)	none
COc1cc(/C=N/NC(=O)c2cc(-c3ccccc3)sc2N)cc(OC)c1OC	pPAFAH inh 26 (no result: HTRA1 inhibitor, PAFAH2 inh, DAGLB inhibitor, PAFAH1B2 inh, PAFAH1B3 FP inh)
CN(CCC#N)C(=O)COC(=O)c1c2c(nc3ccccc13)/C(=C\c1ccco1)CC2	none (no result: pPAFAH inh)
O=C(Nc1cccnc1)c1ccc(S(=O)(=O)c2ccc(Cl)cc2)cc1	PAFAH1B2 inh 27
O=C1CCc2cc(S(=O)(=O)Nc3ccc(F)cc3)ccc2N1	pPAFAH inh 29
O=C(O)CCCN1C(=O)C2C3CC(C2C1=O)C1C(c2ccccc2)c2sc(=O)[nH]c2SC31 (stereo not drawn)	PAFAH1B2 inh 81.1
O=S(=O)(Nc1cccc(Cl)c1)c1ccc2oc(=S)[nH]c2c1	pPAFAH inh 32
COc1ccccc1CNS(=O)(=O)CCNCCc1ccccc1	none (no result: pPAFAH inh)
COc1cccc(NC(=O)Nc2cc(C(=O)O)ccc2N2CC3CC(C2)c2cccc(=O)n2C3)c1 (stereo not drawn)	pPAFAH inh 33.9
Cc1ccc(CCNS(=O)(=O)c2cc3c(cc2C)NC(=O)CO3)cc1	PAFAH1B2 inh 24.5
O=C1NC(=NCc2ccccc2)S/C1=C/c1ccc(O)cc1	pPAFAH inh 29.4
COc1ccc(S(=O)(=O)Nc2ccc(-n3cccc3)cc2)cc1	pPAFAH inh 28
CC1=C(C(=O)OC2CCCCCCC2)C(c2ccc(O)cc2)NC(=O)N1 (stereo not drawn)	PAFAH1B2 inh 24.9
COc1ccc(NS(=O)(=O)c2cccc(C(=O)N3CCN(c4ccccc4O)CC3)c2)cc1	pPAFAH inh 27
COc1ccc(CCC(=O)NCC(c2ccco2)N2CCc3ccccc32)cc1 (stereo not drawn)	none
Cc1ccc(C(=O)Oc2oc(-c3ccccc3)nc2C=Nc2ccc(N(C)C)cc2)cc1	none
COc1ccc2c([N+](=O)[O-])c(Cl)[nH]c2c1	none
O=C1CCCC/C1=C\Nc1ccc(O)cc1	pPAFAH inh 26
CCOC(=O)N1CCN(C(=O)c2cccc(S(=O)(=O)Nc3ccc(Br)cc3)c2)CC1	pPAFAH inh 32
N#C/C(=C\c1ccc(-c2cccc([N+](=O)[O-])c2)o1)C(=O)Nc1nc(-c2cccs2)cs1	pPAFAH inh 33
CCCCn1c(N)c(N(CC)C(=O)CSCC(=O)Nc2ccc(OC)cc2)c(=O)[nH]c1=O	none
Cc1cccc(NC(=O)CSc2nc(=O)n(CCN3CCOCC3)c3c2CCCC3)c1C	none
Oc1ccc(N=C/C=C/c2ccc(Br)cc2)cc1-c1nc2ccccc2s1	pPAFAH inh 53 (no result: HTRA1 inhibitor, PAFAH2 inh, DAGLB inhibitor, PAFAH1B2 inh, PAFAH1B3 FP inh)
C[C@@H]1CN([C@@H](C)CO)C(=O)c2cc(NC(=O)C3CC3)ccc2O[C@@H]1CN(C)Cc1ccc(Cl)c(Cl)c1	none
Cc1ccc(S(=O)(=O)CC(=O)Nc2cc(C)on2)cc1	none
O=S(=O)(c1ccc2oc(=S)[nH]c2c1)N1CCCCC1	none
CCNC(=S)NNC(=O)c1ccccn1	none
O=c1cc(NCc2ccccc2)[nH]c(=O)[nH]1	none
Cc1ccc(/C=N/OC(=O)c2nn(C)cc2Cl)cc1	PAFAH1B2 inh 28
O=C(Cc1ccc(F)cc1)OCC(=O)N1CCN(S(=O)(=O)c2ccc(Cl)cc2)CC1	pPAFAH inh 33
CCOC(=O)c1ccc(N2CCN(c3ccc(F)cc3)CC2)c(NC(=O)Nc2cccc(OC)c2)c1	pPAFAH inh 29.1
O=C(Nc1ccccc1)C1CCCN1S(=O)(=O)c1ccc(Br)cc1 (stereo not drawn)	none
CC1=NN(C(N)=S)C(=O)C1N=Nc1ccc(O)cc1 (stereo not drawn)	none (no result: pPAFAH inh)
CC(C)(C)OC(=O)C[C@H]1C/C=C\C[C@@H](CC(=O)N(CCO)Cc2ccccc2)C(=O)N[C@H](Cc2ccccc2)COC1=O	none
COc1cccc(NC(=O)CSc2nnc3ccc(-c4ccccn4)nn23)c1	none (no result: pPAFAH inh)
Cc1cccc(NC(=O)c2cccc(NS(=O)(=O)c3ccc(Cl)cc3)c2)c1	none
COc1cc(=O)n(C)c2ccccc12	none
CCC1=NNc2cccc3c(OC)ccc1c23	pPAFAH inh 48.4 (no result: HTRA1 inhibitor, PAFAH2 inh, DAGLB inhibitor, PAFAH1B2 inh, PAFAH1B3 FP inh)
O=C(O)CN1C(=O)/C(=C2\C(=O)N(Cc3ccccc3Cl)c3ccccc32)SC1=S	PAFAH1B2 inh 25.7
CC(=O)Nc1ccc(-c2nc3ccccc3c(=O)o2)cc1	none
CC[C@]12c3[nH]c4ccccc4c3CCN1C(=O)C(CC(=O)NCCCn1ccnc1)C[C@@H]2C(=O)N1CCN(C(=O)c2ccco2)CC1 (stereo partly drawn)	none
Cc1nc2ccc(S(=O)(=O)Nc3ccccc3C)cc2s1	pPAFAH inh 32.6
COc1ccc(C2=CCC3CCCCN3C2)cc1OC (stereo not drawn)	none
COc1cc(-c2nc(-c3ccccc3)c(-c3cccs3)[nH]2)cc(OC)c1OC	none
CCc1ccc(/C=C2/SC(=S)N(CCCC(=O)Nc3ccccc3C(=O)O)C2=O)cc1	PAFAH2 inh 43.6, PAFAH1B2 inh 61.4
COc1cc(S(=O)(=O)Nc2cccc(C)c2)ccc1NC(=O)c1ccncc1	pPAFAH inh 33
N#Cc1c(N)[nH]c(=S)c(C#N)c1-c1ccccc1	none
CCOC(=O)CCCCC1C(CCCC(=O)OCC)C=NN1C (stereo not drawn)	none (no result: pPAFAH inh)
Cc1cccc(C(=O)O/N=C(\c2ccccc2)c2cccnc2)c1	pPAFAH inh 30, PAFAH2 inh 72
Cc1ccc(N2CC(C(=O)Nc3ccc(S(=O)(=O)Nc4nccc(C)n4)cc3)CC2=O)cc1 (stereo not drawn)	none
CS(=O)(=O)N(CC(=O)Nc1ccc(S(=O)(=O)N2CCOCC2)cc1)c1cccc(F)c1	none
CCN1CCN(C(c2cccs2)C(C)NC(=S)NC2CCCCC2)CC1 (stereo not drawn)	pPAFAH inh 33.6
O=C(O)CN1C(=O)C2C3CC(C2C1=O)C1C(c2ccc(F)cc2)c2sc(=O)[nH]c2SC31 (stereo not drawn)	PAFAH1B2 inh 54.4
COc1cccc(C(=O)OCC(=O)c2c(N)n(C)c(=O)n(C)c2=O)c1	none

High-throughput results: PubChem, The Scripps Research Institute Molecular Screening Center
